Values joined by “and” are separate entries in the source; they are usually repeats but may differ in a detail not shown here. Equal entries are not always repeated. Results filed as inconclusive are left out. A structure can be active in one record and inactive in another. Active and inactive are the calls of the source. Rule for the calls: active = hit-call score of the fitted dose curve at least 0.9, where 1 is the maximum; inconclusive = response in the unintended direction; inactive = score below 0.9.

Consider eleven compounds from PubChem BioAssay (EPA / NIEHS).

rat CYP2D2, Cyp2d26 (gene 25053), sequence (P10634 whole entry, looked up): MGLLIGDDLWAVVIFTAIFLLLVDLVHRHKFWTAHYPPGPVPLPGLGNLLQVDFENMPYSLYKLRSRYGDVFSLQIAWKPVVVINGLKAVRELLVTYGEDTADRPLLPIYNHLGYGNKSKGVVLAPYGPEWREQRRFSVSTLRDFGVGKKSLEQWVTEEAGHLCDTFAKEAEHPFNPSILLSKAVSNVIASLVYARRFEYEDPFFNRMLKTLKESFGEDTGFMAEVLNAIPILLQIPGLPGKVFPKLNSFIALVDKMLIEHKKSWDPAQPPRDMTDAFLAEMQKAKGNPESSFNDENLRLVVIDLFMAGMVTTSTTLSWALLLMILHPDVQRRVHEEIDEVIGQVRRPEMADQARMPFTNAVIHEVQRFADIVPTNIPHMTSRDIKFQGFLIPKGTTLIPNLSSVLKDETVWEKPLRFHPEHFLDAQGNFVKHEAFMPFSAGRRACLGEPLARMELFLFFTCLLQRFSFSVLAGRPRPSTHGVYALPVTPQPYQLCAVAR

The experiment deals with rat CYP2D2, Cyp2d26 (gene 25053) (UniProt P10634). Nature of the experiment: NVS_ADME_rCYP2D2: NovaScreen (NVS) CYP450-related Enzyme Activity (ADME) Assay for rat CYP2D2 (AID 2283124). The method, then:
NVS_ADME_rCYP2D2 is a biochemical, single-readout assay that uses extracted gene-proteins in a cell-free assay. Measurements were taken 0.75 hour after chemical dosing in a 96-well plate.NVS_ADME_rCYP2D2 is one of one assay component(s) measured or calculated from the NVS_ADME_rCYP2D2 assay. It is designed to make measurements of enzyme activity, a form of enzyme reporter, as detected with fluorescence intensity signals by Fluorescence technology.Data from the assay component NVS_ADME_rCYP2D2 was analyzed into 1 assay endpoint. This assay endpoint, NVS_ADME_rCYP2D2, was analyzed in the positive analysis fitting direction relative to Acetonitrile as the negative control and baseline of activity. Using a type of enzyme reporter, loss-of-signal activity can be used to understand changes in the enzymatic activity as they relate to the gene Cyp2d2. Furthermore, this assay endpoint can be referred to as a primary readout, because this assay has produced multiple assay endpoints where this one serves a enzymatic activity function. To generalize the intended target to other relatable targets, this assay endpoint is annotated to the cyp intended target family, where the subfamily is xenobiotic metabolism.
Binding assays used specific radioligands (tritiated, iodinated) with non-radioactive competitive displacement ligands in agonist or antagonist protocols (as indicated) and various reference compounds and inhibitors to titrate specific binding to receptors and transporters. Most enzyme assays (CYPs, kinases, phosphatases, proteases, HDACs) used recombinant protein and specific substrates (fluorescence mostly, some colorimetric and radioactive) and inhibitors, followed by a biochemical separation of substrate and product. All assays for the biochemical HTS were initially run in duplicate at a single concentration (10 uM for CYP450 assays and 25 uM for all others). Assay-chemical combinations meeting a pre-defined threshold (e.g., 30% inhibition and other criteria defined below) were then run in singleton concentration-response format with maximum concentration of 20 uM for CYPs and 50 uM for all others. Each assay was run with positive and negative controls, and concurrent controls on every plate. The follow-up (secondary) screen tested active chemical-pairs in concentration series, as well as a few additional assays not tested in the primary screen, some selected negative inactives, and several cases re-run in the concentration series for confirmatory purposes.
As for `OC(c1ccc(Cl)cc1)(c1cncnc1)c1ccccc1Cl` (configuration not stated), the AC50 was 6.92 µM (active). Turning to `COc1ccc(C(c2ccc(OC)cc2)C(Cl)(Cl)Cl)cc1`, the result was inactive. For the compound `CC1COC(Cn2cncn2)(c2ccc(Oc3ccc(Cl)cc3)cc2Cl)O1` (configuration not stated), the AC50 is 1.4 µM (active). Same read-out and setting: in the case of `C#CCOS(=O)OC1CCCCC1Oc1ccc(C(C)(C)C)cc1` (configuration not stated) it was 10 µM (active).

Turning to `COC(=O)C(C)Oc1ccc(Oc2ccc(Cl)cc2Cl)cc1` (configuration not stated), the AC50 is 7.38 µM (active) and 10 µM (active); the call was inactive. As to `CCOC(=O)CC(SP(=S)(OC)OC)C(=O)OCC` (configuration not stated), the AC50 is 6.28 µM (active). Same read-out and setting: next, `CCCN(CCC)c1c([N+](=O)[O-])cc(S(N)(=O)=O)cc1[N+](=O)[O-]`: 1.3 µM (active); `CCCC1COC(Cn2cncn2)(c2ccc(Cl)cc2Cl)O1` (configuration not stated): 7.44 µM (active) and 7.78 µM (active).

On to `CCOP(=S)(OCC)SCn1c(=O)oc2cc(Cl)ccc21`, for which the AC50 was 2.07 µM (active). As to `Cc1ccc(-c2c(Cl)nc(C#N)n2S(=O)(=O)N(C)C)cc1`, the AC50 is 4.31 µM (active). Turning to `CCOC(=O)C(Cl)Cc1cc(-n2nc(C)n(C(F)F)c2=O)c(F)cc1Cl` (configuration not stated), the compound was classed as inactive.

The AC50 is the concentration giving half of the maximal activity seen.
